# This is a sample that favours compounds with a hit; in the whole collection about 7.9% have one here.
# KB-3-1 tox: kills parental KB-3-1 adenocarcinoma cells; KB-3-1 viability, CellTiter-Glo ATP luminescence, 72 h; Potency, µM (highest dose often 46.1 µM), most hits filed as cytotoxic; 400,000 tested, 1.4% active; also: nearly all actives have a fitted effect of over 60% in size
#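 Multi-concentration cytotoxicity screen in KB-3-1 cells grown in DMEM lacking phenol red with 10% FBS. After 72 h at 37 °C with compound, ATP-dependent luminescence was recorded.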
# SW480 rerep: inducers of DNA re-replication in SW480 colon cancer cells; SW480 DNA re-replication, Hoechst DNA content imaging, 48 h; Potency, µM (titrated, usually from 46.1 µM), hits mostly activators; 340,000 tested, 1.8% active; also: nearly all actives have a fitted effect of over 55% in size
#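 Quantitative HTS format with DMSO vehicle controls; 48 hr drug incubation at 37 C, then 40 min Hoechst staining and scanning imager measurement at 405 nm excitation.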
# HT1080NT lethal: kills 2HG-producing HT-1080-NT fibrosarcoma cells; HT-1080-NT fibrosarcoma viability, CellTiter-Glo ATP luminescence, 48 h; Potency, µM (series often up to 46.1 µM), actives largely listed as cytotoxic; AID 686970; 360,000 tested, 1.6% active;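 also: NT is the 2HG producing partner of a matched IDH1 knockdown line; nearly all actives have a fitted effect of over 55% in size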
#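 HT-1080-NT; 750 cells/well; 5% FBS RPMI; 48 h compound, 37 degrees C; CellTiter-Glo luminescence; curve fitting and curve-class assignment.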
# HT1080 IDH1KD tx: HT-1080 IDH1 knockdown cell toxicity (counter line) | Potency, µM (titrated, usually from 46.1 µM), usual class: cytotoxic | HT-1080 IDH1 knockdown viability, ATP luminescence, 48 h | 360,000 tested, 2% active
#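 CellTiter-Glo luminescence after 48 h compound exposure at 37 degrees C of IDH1-knockdown HT-1080 cells in 5% FBS RPMI. %Activity scaled between DMSO wells and cell-free media wells, with curves fitted and assigned curve classes.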
# MCF10A rerep: induces DNA re-replication in MCF 10a normal breast cells. MCF 10A DNA re-replication, Hoechst nuclear intensity, 48 h. Potency, µM (series often up to 46.1 µM), most hits filed as activators. 350,000 tested, 2.9% active. AID 624296; also: nearly all actives have a fitted effect of over 50% in size
# KB-V1 cytotox: kills drug-selected multidrug resistant KB-V1 cells; KB-V1 MDR cells viability, CellTiter-Glo, 72 h; Potency, µM (series often up to 46.1 µM), most hits filed as cytotoxic; 400,000 tested, 3.4% active; AID 1347076; also: nearly all actives have a fitted effect of over 60% in size
#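 Potencies derive from concentration-effect curves fitted to normalized luminescence (CellTiter-Glo) of KB-V1 cells treated for 72 h at 37 degrees C in phenol-red-free DMEM containing 10% FBS.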
# Hits are given with their value; - = inactive; ? = inconclusive; . = not tested or not shown; [ ] = remark or other dose. Calls follow the shape of the dose curve; as a rule, active = well fitted curve in the direction sought with a large enough effect; inconclusive = small, poorly fitted or top-dose-only effect, or another doubt; inactive = no such curve, though single readings can be large; an effect the other way counts as inactive or inconclusive.
SMILES,KB-3-1 tox,SW480 rerep,HT1080NT lethal,HT1080 IDH1KD tx,MCF10A rerep,KB-V1 cytotox
COc1ccc(-c2nc(SCC(=O)NC3CCCCC3)n[nH]2)cc1,?,16.4µM,-,-,?,?
CC(=O)NC1=NC(=O)/C(=C/c2cn(C(C)=O)nc2-c2ccccc2)S1,-,?,-,-,?,?
COc1ccccc1OCC(=O)OCC(=O)NC1CCCCC1,-,-,-,-,-,-
COc1cc(Cl)c(CC(=O)NO)cc1OC,.,.,-,-,.,.
O=C(COc1ccc(C(=O)c2ccccc2)cc1)NCC1CCCCC1,-,-,-,-,18µM,-
Cc1cccc(C(=O)N2CCC(=O)N([C@H](COCc3cccc(C(F)(F)F)c3)Cc3ccccc3)CC2)c1,-,.,?,?,.,23µM
Cc1cc(C)c2c3c(sc2n1)C(c1cccc(F)c1)C(C#N)=C(N)O3 (stereo not given),-,18µM,-,-,8.2µM,?
O=S(=O)(CCNCCc1ccccc1)NCc1ccccc1,-,-,-,-,-,-
Cc1nnsc1C(=O)Nc1ccc(Cl)cc1,-,-,-,-,-,?
CCOC(=O)c1[nH]c2ccc(F)cc2c1NC(=O)CN1CCN(C/C=C/c2ccccc2)CC1,-,?,21µM,26µM,15µM,?
COc1ccc(OC)c(/C=C/c2cc3ccccc3cn2)c1,5.2µM,.,.,.,.,-
O=C(Nc1ccccc1)Nc1ccc(F)cc1F,-,8.2µM,-,-,-,-
Cc1ccc(C(=O)N2CCN(c3ccc(C(F)(F)F)cn3)CC2)cc1,-,-,-,-,-,-
N#CC1=C(N)Oc2cc(N)ccc2C1c1ccccc1F (stereo not given),?,18.4µM,14.6µM,16.4µM,18.4µM,7.31µM
CCOC(=O)C1(C)CCCN(C(=O)COc2ccccc2)C1 (stereo not given),-,.,-,-,.,-
COc1ccc(CN2C[C@@H](CO)O[C@@H](n3cnc4c(N5CCN(c6ccccc6)CC5)ncnc43)C2)cc1,-,.,?,18µM,.,-
O=C(c1ccc(-n2c(SCc3cccc(F)c3)nc3ccccc3c2=O)cc1)N1CCOCC1,?,-,-,-,-,?
CC1CCN(CCc2nc3cc(NC(=O)COc4ccc([N+](=O)[O-])cc4)ccc3n2C)CC1,?,20.6µM,-,?,?,-
CCCN1CCN(C(=O)c2cc(COc3ccc4ncccc4c3)on2)CC1,?,-,-,-,-,?
CC(=O)N1CCCC(C)(C(=O)Nc2ccc3oc(C)nc3c2)C1 (stereo not given),-,.,-,-,.,-
CC(=O)c1ccc(NC(=O)Cn2cc(S(=O)(=O)Cc3cccc(Cl)c3)c3ccccc32)cc1,-,.,.,.,.,-
Cc1ccc(C(=O)N/N=C\c2ccc(-c3ccc(Cl)c(Cl)c3)o2)cn1,-,?,16µM,18µM,?,-
Cc1cc(C(=O)COC(=O)c2cccc(NS(C)(=O)=O)c2)c(C)n1CC1CCCO1 (stereo not given),-,-,-,-,-,?
CCN(CC)C(=O)C1=C(C)N(CCC2=CCCCC2)C(=O)C(CC(=O)NCCCCc2ccccc2)C1 (stereo not given),-,.,-,-,.,-
O=S(=O)(N/N=C1\CC(c2ccccc2)Oc2ccccc21)c1ccccc1 (stereo not given),-,-[9.22 µM],-,-,-,-
SMILES,KB-3-1 tox,SW480 rerep,HT1080NT lethal,HT1080 IDH1KD tx,MCF10A rerep,KB-V1 cytotox
COC(=O)[C@]12CCCCC=C1N(CCc1ccc(OC)c(OC)c1)C(=O)[C@H](CC(=O)NCc1cccc3ccccc13)C2,-,.,?,?,.,21µM
Cn1c(=O)c2c(nc(Cl)n2Cc2ccc(Cl)c(Cl)c2)n(C)c1=O,?,-,-,-,-,16µM
Cc1ccc(Cc2c(-c3ccc(F)cc3)nc3c(Cl)cc(C(F)(F)F)cn23)cc1,?,.,-,-,.,-
CCC(C(=O)NC1CCCC1)n1c(-c2ccnc3ccccc23)nc2ccccc21 (stereo not given),?,.,-,-,.,-
CN1CCN(CC(=O)Nc2c(C(=O)c3ccccc3)oc3ccccc23)CC1,-,?,23.1µM,20.6µM,-,-
CCN1C(=O)[C@H]2[C@H]3[C@H](O)[C@H](O)CC(=O)[C@@H]3CC[C@H]2C1=O,.,.,-,-,.,.
O=C(c1ccc(Oc2ccc([N+](=O)[O-])cc2)cc1)N1CCCCCC1,?,-,-,?,-,-
COc1ccccc1-c1ccc2c(c1)C(C)(Cc1ccc(Cl)c(Cl)c1)C(=O)N2 (stereo not given),-,.,?,23.1µM,.,-

# Source: PubChem
